Sampled rows, rich in hits. Any-hit rate of the full collection: about 0.88%.
TRHR agonist = TRH receptor (human) agonism | P34981 | TRHR cells, calcium flux fluo-8, FDSS agonist mode | activation, % at 2 µM | 360,000 tested, 0.18% active; in the data active = activation above about 30%; also: 0% is about no effect
Target sequence (P34981 whole entry, looked up): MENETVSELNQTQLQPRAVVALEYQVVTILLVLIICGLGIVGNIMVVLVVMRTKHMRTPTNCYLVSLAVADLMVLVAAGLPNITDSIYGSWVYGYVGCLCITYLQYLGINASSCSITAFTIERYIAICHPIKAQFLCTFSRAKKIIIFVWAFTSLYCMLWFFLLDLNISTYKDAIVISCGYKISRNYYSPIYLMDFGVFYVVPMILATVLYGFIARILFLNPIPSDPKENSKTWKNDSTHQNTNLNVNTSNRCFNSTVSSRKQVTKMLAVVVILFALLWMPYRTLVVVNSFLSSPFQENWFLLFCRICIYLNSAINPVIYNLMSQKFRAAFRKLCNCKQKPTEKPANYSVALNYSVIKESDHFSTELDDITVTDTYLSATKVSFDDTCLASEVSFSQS
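Steps: seed TRHR cells overnight; add fluo-8 no-wash Ca dye, RT 30 min–1.5 h; record 10 s baseline; pin-transfer compounds; monitor fluorescence 1 cycle/s for the agonist window. Calcium increases flag candidate agonists.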
CBFb-RUNX1 inh = CBF-beta/RUNX1 interaction disruption | 230,000 tested, under 10 active | AlphaScreen CBFb-His/RUNX1-biotin binding, biochemical | AID 1477 | Potency, µM (top dose mostly 59.8 µM), without a hit: at the highest dose activity, negative = inhibition, hits mostly inhibitors; also: % of control where 0% means no effect
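CBFb-His/RUNX1-biotin, 30 nM each, preincubated 20 min RT; compound 15 min RT; Ni + streptavidin beads 50 ng each, 90 min RT; AlphaScreen read.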
TRHR enhancer = allosterically enhances the human TRH receptor; P34981; TRHR cells, fluo-8 calcium fluorescence, EC20 TRH enhancement; enhancement, % at 2 µM; 360,000 tested, 0.66% active; AID 493056; in the data active = enhancement above about 30%; also: 0% is about no effect
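Enhancer read-out: after compound pinning and an initial kinetic agonist-mode read, an EC20 of TRH (10 nM final) was injected and fluo-8 calcium signal (Ex 480/Em 530) followed at 1 s/cycle for 100 cycles in TRHR-expressing cells.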
IL2 activator = IL-2 activation | IL-2 activation reporter assay, cell-based qHTS; stimulated with anti-CD3/CD4/CD28 beads; in transgenic mouse T cells | activation, % (series mostly up to about 46 µM) | 360,000 tested, 0.065% active; in the data active = activation above about 50%; inconclusive = mostly about 30% to 49%; also: 0% is about no effect
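Readout: EGFP and DsRed signals by fluorescent plate cytometry. Unstimulated transgenic mouse T cells received compound 60 min before antibody-bead stimulation, then incubated 18 h at 37 degrees C.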
MBNL1 CUG block = MBNL1-poly(CUG) RNA binding inhibition. Q9NR56. TR-FRET MBNL1-His/biotin-(CUG)12 binding, 665/545 ratio. Potency, µM (doses to about 57.5 µM), for the others: at the highest dose activity change, negative = inhibition, actives largely listed as inhibitors. 280,000 tested, 0.036% active; active = well fitted inhibition curve with a large enough effect in the signal ratio, with a control signal flat, not every such curve was filed as active; inconclusive = small, poorly fitted or top-dose-only effect, or effect the other way, or a change in a side signal; inactive = no such curve, though single readings can be large or run the other way; the % refers to the signal ratio; also: potency is read from the fitted curve at half-maximal effect; % is scaled to controls: 0 for no effect and ±100 for the full control effect
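Compound titration spanned 92 nM–58 uM against the MBNL1-His/biotin-(CUG)12 complex. After 60 min at room temperature with 5 nM streptavidin-XL665 and 0.055 ng/ul terbium anti-His, ratiometric 665/545 nm emission (Ex 340 nm) normalized to controls.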
Epigenetic reg = regulators of epigenetic silencing causing reporter derepression in mouse cells; 280,000 tested, 0.2% active; Potency, µM (titrated, usually from 53.9 µM), inactives show at the top dose GFP activation, most hits filed as activators; murine LDR cells, GFP reporter derepression, 30 h; also: potency is read from the fitted curve at half-maximal effect; % of control where 0% means no effect; nearly all actives have a fitted effect of over 60% in size
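Derepression of a silenced CMV-GFP reporter in murine LDR cells is scored by enumerating GFP-positive cells with a laser-scanning microplate cytometer after 30 hours of treatment at 37 C.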
* marks the source's active call; other numbers are inactive results; ? = inconclusive; · = no result given; [ ] = dose if it differs, or a comment. Unless noted, calls follow the shape of the dose curve; as a rule, active = well fitted curve in the direction sought with a large enough effect; inconclusive = small, poorly fitted or top-dose-only effect, or another doubt; inactive = no such curve, though single readings can be large; an effect the other way counts as inactive or inconclusive.

SMILES	TRHR agonist	CBFb-RUNX1 inh	TRHR enhancer	IL2 activator	MBNL1 CUG block	Epigenetic reg
CC(C(=O)Nc1ccccc1)N1C(=O)c2ccccc2C1=O (stereo unspecified)	0.2	8.2%	32.1*	12.4	-2.3%	-0.1%
CN(Cc1ccccc1)C(=O)c1nc2ccccn2c1CNCCCOc1cccnc1	4.1	4.0%	-4.8	-0.7	-17.3%	1.1%
CCOC(=O)c1[nH]cnc1C(=O)Nc1ccc(Cl)cc1	0.4	16.5%	4.8	-0.1	14.8%	5.2%
COc1ccccc1CCNC(=O)Cc1c(C)c2cc3c(C(C)(C)C)coc3c(C)c2oc1=O	-0.5	·	-0.5	·	·	3.2%
Cc1ccc2nc(/C(C#N)=C\c3ccc([N+](=O)[O-])o3)[nH]c2c1	22.4	-3.0%	-3.5	9.5	-8.6%	1µM*
Cc1ccc(N(Cc2cccs2)C(=O)Nc2cccc(Cl)c2)cc1	1.9	·	-4.4	·	·	0.8%
CCOc1ccc(/C=C/C(=O)Nc2ccc(OC)cc2[N+](=O)[O-])cc1	1.0	-8.2%	5.4	114.0*	7.8%	?
CC(=O)COc1ccc2cc(-c3ccccc3)c(=O)oc2c1	-0.1	·	-7.1	-0.6	?	·
N#C/C(=C\c1ccc(N2CCOCC2)o1)C(=O)NCC1CCCO1 (stereo unspecified)	-0.4	0.1%	2.5	-3.4	-11.2%	1.1%
CC(C)(CNC(=O)c1ccc(S(=O)(=O)Nc2cccc(C(F)(F)F)c2)cc1)N1CCOCC1	1.7	·	34.8*	4.7	·	·
c1ccc(-c2cc(-c3nnco3)c3ccccc3n2)nc1	-0.2	7.6%	34.3*	-2.5	?	-1.1%
O=C(O)c1ccc(S(=O)(=O)N(Cc2ccc(F)cc2)C2CCCCC2)cc1	-0.5	·	37.9*	-0.1	-2.2%	·
COc1ccc(CN2CCN(CCCc3ccccc3)CC2)c(OC)c1	-0.1	-7.5%	55.4*	·	-6.2%	0.2%
Cc1cc2c(cc1NS(=O)(=O)c1ccc(NC(=O)CC(C)C)cc1)n(C)c(=O)c(=O)n2C	-0.4	·	3.4	·	·	0.0%
Cc1cc(C)n2c(SCC(C)C)nnc2n1	0.2	5.0%	33.2*	-0.4	5.3%	1.1%
Cc1ccccc1CN(C)C(C)C(=O)Nc1ccccc1F (stereo unspecified)	-0.8	15.8%	39.8*	-0.3	·	-0.1%
Cc1ccc(NCc2ccc(O)c3ncccc23)cc1C	0.0	-2.6%	-3.0	-2.3	8.5%	-1.1%
CC(=O)NNc1ncnc2c1cnn2-c1ccc(C)c(Cl)c1	0.6	22.9%	31.4*	-1.3	·	-0.1%
CCc1cccc2cc3c(N)c(C(=O)Nc4ccc(S(=O)(=O)N5CCCC5)cc4)sc3nc12	23.3	8.1%	-2.7	8.7	25.0%	11.2µM*
N#Cc1nc(Nc2ccc(F)cc2)nc(NC2CCCC2)n1	-0.9	·	4.1	·	·	·
Clc1ccc(OCCN2CCOCC2)cc1	-0.5	·	36.0*	1.7	-2.7%	·
CCCN1C=CC(=C/C=C(\C#N)C(=O)OCC)C=C1	57.5*	-7.3%	5.9	·	?	?
CC(=O)c1c(C)[nH]c(C(=O)Nc2ccc(F)cc2F)c1C	-1.2	·	36.0*	8.5	1.4%	·
COc1ccc(CNC(=O)c2sc3nc4c(c(C(F)(F)F)c3c2N)CCC4)cc1OC	2.3	-0.6%	-1.3	1.9	-0.1%	-1.0%
COc1cc(C(=O)NC2CCCCCCC2)cc(OC)c1OC	·	·	·	1.3	·	·
SMILES	TRHR agonist	CBFb-RUNX1 inh	TRHR enhancer	IL2 activator	MBNL1 CUG block	Epigenetic reg
CN(C)c1ccc(/C=C2\C(=N)N3N=C(CC(=O)N4CCCCC4)SC3=NC2=O)cc1	30.6*	·	0.6	20.2	?	·
O=C(N/N=C/c1ccc(OC(F)F)cc1)c1cc[n+]([O-])cc1	1.0	·	33.7*	0.1	12.9%	·
CCOC(=O)N1CCN(C(=O)CN(c2cc(C)ccc2OC)S(=O)(=O)c2ccc(C)cc2)CC1	3.1	·	0.4	·	·	3.8%
CS(=O)(=O)N(CC(=O)NCCSc1ccccc1)c1cc(C(F)(F)F)ccc1Cl	-0.3	·	-3.2	·	·	-0.6%
CCOc1ccc(CN2CCN(C3CCSCC3)CC2CCO)cc1 (stereo unspecified)	0.3	2.7%	40.7*	-1.6	-15.9%	-0.6%
CC(=O)c1cccc(NC(=O)CSc2nc3c(=O)n(C)c(=O)n(C)c3n2C)c1	0.3	·	33.9*	·	·	4.6%
O=[S+]([O-])(c1ccc2c(c1)OCCO2)N1CCN([S+](=O)([O-])c2c(F)cc(Br)cc2F)CC1	-0.3	·	-2.5	·	·	·
O=[N+]([O-])c1ccc(C(O)C23CN4CN(CN(C4)C2)C3)cc1 (stereo unspecified)	-0.3	-19.9%	40.3*	0.0	·	-1.2%
CCn1cc(Cl)c(C(=O)Nc2cccc(C(F)(F)F)c2)n1	-0.9	27.8%	5.0	-3.4	·	-1.2%
CC1CN(c2ccc(NC(=O)c3ccco3)cc2C(=O)O)CC(C)O1 (stereo unspecified)	0.4	13.6%	30.1*	0.3	-2.8%	1.1%
CCOc1ccc(CN2CCN(C3CCC3)CC2CCO)cc1 (stereo unspecified)	0.9	·	-2.9	-2.2	-1.8%	·
NC(=O)C1(c2ccccc2)CCCN1C(=O)c1ccccc1Br (stereo unspecified)	0.1	3.2%	35.9*	0.0	·	0.2%
CCOc1ccc(C(CC(=O)Nc2cc(C)c(Cl)cc2OC)N2Cc3ccccc3C2=O)cc1OC (stereo unspecified)	-0.9	·	1.4	·	·	-2.8%
CC(=O)c1sc2nc(-c3cccs3)cc(C(F)(F)F)c2c1N	40.9*	17.7%	10.4	1.0	27.3%	15.8µM*
Cc1ccc(-n2nc(CO)c(C(=O)NC(C)c3ccccc3)n2)cc1C (stereo unspecified)	-0.7	·	-3.6	·	·	1.7%
Cc1cccc(OCC(=O)Nc2cccc(C(=O)OCc3cc(=O)n4nc(C(C)C)sc4n3)c2)c1	0.3	·	-5.1	·	·	-1.3%
O=C(/C=C/c1cn(CC(O)CN2CCOCC2)c2ccccc12)c1cccs1 (stereo unspecified)	31.5*	4.5%	-0.1	·	11.7%	1.0%
Cc1ccc2nc(/C(C#N)=C\c3ccc(N4CCOCC4)o3)[nH]c2c1	6.0	-7.7%	-1.6	?	?	14.1µM*
CCOc1ccc(Nc2nc3c(C)cccc3cc2C#N)cc1	0.7	·	16.0	57.5*	13.6%	·
O=[N+]([O-])c1ccc(N=Cc2sc3ccccc3c2O)cc1	6.9	-5.6%	-4.3	-3.9	?	1.0%
COc1ccc(NC(=O)c2ccc(NC(=O)C(C)C)cc2)c([N+](=O)[O-])c1	0.2	1.1%	9.9	10.7	?	14.1µM*
COC(=O)c1ccc(S(=O)(=O)N2CCCCC2)o1	-0.3	4.5%	35.9*	-0.6	-0.7%	0.0%

Bioassay records as filed in PubChem.
